Results reported in PubChem BioAssay (NCI).
Compounds without any hit were thinned out: in the full panel of roughly 83,000, 20% have a hit.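 Single-dose data. Exposure time 48 hours. Values below 10 considered active.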 Values without a mark were called inactive. Calls of active or inactive are those of the source.

Legend:
Experiment in all cases: NCI-60 one-dose screen, 48 h (100 = growth as untreated, 0 = no growth, -100 = all killed)
[1] = system: NCI-H23 lung; settings: 10 µM unless noted
[2] = system: NCI-H226 lung; settings: 10 µM unless noted
[3] = system: NCI-H322M lung; settings: 10 µM unless noted
[4] = system: HOP-62 NSCLC; settings: 10 µM unless noted
[5] = system: NCI-H460 lung; settings: 10 µM unless noted
[6] = system: HOP-92 NSCLC; settings: 10 µM unless noted
[7] = system: NCI-H522 lung; settings: 10 µM unless noted
[8] = system: A549/ATCC NSCLC; settings: 10 µM unless noted
[9] = system: 786-0 renal; settings: 10 µM unless noted
[10] = system: COLO 205 colon; settings: 10 µM unless noted
[11] = system: DU-145 prostate; settings: 10 µM unless noted
[12] = system: K-562 leukemia; settings: 10 µM unless noted
[13] = system: MALME-3M melanoma; settings: 10 µM unless noted
[14] = system: MDA-MB-231 breast; settings: 10 µM unless noted
[15] = system: RXF 393 renal; settings: 10 µM unless noted
[16] = system: SF-268 CNS; settings: 10 µM unless noted
[17] = system: SF-295 CNS; settings: 10 µM unless noted
[18] = system: SF-539 CNS; settings: 10 µM unless noted
[19] = system: M14 melanoma; settings: 10 µM unless noted
[20] = system: UACC-257 melanoma; settings: 10 µM

| Compound | growth [1] | growth [2] | growth [3] | growth [4] | growth [5] | growth [6] | growth [7] | growth [8] | growth [9] | growth [10] | growth [11] | growth [12] | growth [13] | growth [14] | growth [15] | growth [16] | growth [17] | growth [18] | growth [19] | growth [20] [%] |
| --- | --- | --- | --- | --- | --- | --- | --- | --- | --- | --- | --- | --- | --- | --- | --- | --- | --- | --- | --- | --- |
| CC(=O)NC(C)(C)C(=O)N1CCC[C@H]1C(=O)NC(C)(C)C(=O)N[C@@H](C)C(=O)NC(C)(C)C(=O)N[C@@H](C)C(=O)N[C@@H](CCC(N)=O)C(=O)NC(C)(C)C(=O)N[C@H](C(=O)NC(C)(C)C(=O)NCC(=O)N[C@@H](CC(C)C)C(=O)NC(C)(C)C(=O)N1CCC[C@H]1C(=O)N[C@H](C(=O)NC(C)(C)C(=O)NC(C)(C)C(=O)N[C@@H](CCC(N)=O)C(=O)N[C@@H](CCC(N)=O)C(=O)N[C@H](CO)Cc1ccccc1)C(C)C)C(C)C | 41% [4.25 µM] | 57.2% [4.25 µM] | 97.3% [4.25 µM] | 60.6% [4.25 µM] | 74.1% [4.25 µM] | 60% [4.25 µM] | 48% [4.25 µM] | 49.4% [4.25 µM] | 97.4% [4.25 µM] | 46.7% [4.25 µM] | 62.9% [4.25 µM] | 42.8% [4.25 µM] | 57.1% [4.25 µM] | 77.7% [4.25 µM] | 82.7% [4.25 µM] | 64.3% [4.25 µM] | 55.1% [4.25 µM] | 62.2% [4.25 µM] | 68.5% [4.25 µM] |  |
| Clc1ccc(-c2nc3ccc(/C(=N\N=C\c4ccccc4)c4ccccc4)cc3[nH]2)cc1 | 95% | 82.4% | 92.4% | 111% | 92.5% | 96.3% | 76.4% | 81% | 84.3% | 73.1% | 92.5% | 53.6% | 97.6% | 95.8% | 90.1% | 92.5% | 80.7% | 92.7% | 77.4% | 101 |
| COC1=C(c2ccccc2)C(=O)C(OC)=C(c2ccccc2)C1=O | 100% | 95.5% | 106% | 89.9% | 106% | 97.6% | 83.8% | 74.3% | 99.2% | 108% | 117% | 77.2% | 112% | 94.5% | 106% | 106% | 100% | 102% | 98.9% |  |
| COc1ccc(-c2cc(-c3cccc4ccccc34)n3c(n2)nc2ccccc23)cc1OC | 44.7% | 19.8% | 75.8% | -0.816% (active) | 3.44% (active) | 11.5% | 48.1% | 24.2% | 10.5% | 65.4% | 15.7% | 32.8% | 16.9% | 66.7% |  | 35.3% | 2.25% (active) | 31.1% | 36% | 60.8 |
| Cc1ccc(C2CC(c3ccc(Nc4nc(NCCO)nc(Nc5ccc(Cl)cc5)n4)cc3)=Nc3c(N)nc(N)nc3N2)cc1 (centres undefined) | -81.8% (active) | 49.7% | -89.8% (active) | -86.4% (active) | -84.8% (active) | 53.4% | -69.4% (active) | 57.9% | -91.9% (active) | 29.9% | -90.7% (active) | -53.5% (active) | 95.6% | -74.3% (active) |  | -46.7% (active) | 28.9% | -20.3% (active) | 2.15% (active) | 113 |
| CC[C@H](C)[C@H]1NC(=O)[C@@H]([C@H](O)C(C)C)NC(=O)[C@@H](C)N(C)C(=O)[C@H](C)N(C)C(=O)[C@H](CC(C)C)NC(=O)[C@H](CC(C)C)N(C)C(=O)[C@H](C)N(C)C1=O | -2.85% (active) | -6.15% (active) | 5.75% (active) | -13.3% (active) | 1.46% (active) | -3.54% (active) | 1.44% (active) | 0.788% (active) | 0.205% (active) | -8.56% (active) | 1.83% (active) | 7.23% (active) | 3.72% (active) | 8.22% (active) | -17.8% (active) | 4.57% (active) | -4.82% (active) | -12.6% (active) | -18.2% (active) |  |
| COC(=O)[C@@]1(C)CC[C@]2(C)CC[C@]3(C)C(=CC(=O)[C@@H]4[C@@]5(C)Cc6c(n(CC#CCN7CCN(C)CC7)c7ccccc67)C(C)(C)[C@@H]5CC[C@]43C)[C@@H]2C1 | 84.7% | 98.5% | 91.5% | 113% | 22.4% | 83% | 100% | 69.4% | 67.8% | 94.2% | 54.5% | -5.29% (active) | 115% | 67.2% |  | 86.6% | 85.9% | 91.5% | 90.6% | 106 |
